Compound activity deposited in PubChem BioAssay by National Center for Advancing Translational Sciences (NCATS).
Rows were chosen to be rich in hits. Some 8.8% of all compounds tested hit in one or more screens of this group.
KB-3-1 cytotox: kills parental KB-3-1 adenocarcinoma cells. KB-3-1 viability, CellTiter-Glo ATP luminescence, 72 h. Potency, µM (top dose mostly 46.1 µM), actives largely listed as cytotoxic. 400,000 compounds, 1.4% hits; note: nearly all actives have a fitted effect of over 60% in size
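Using CellTiter-Glo luminescence, growth of non-resistant KB-3-1 adenocarcinoma cells is assessed 72 h after pin-tool compound addition at 37 °C. Normalized responses across the concentration series yield fitted curves.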
HT1080 IDH1KD tx: toxicity to HT-1080 IDH1 knockdown cells (counter line); Potency, µM (doses to about 46.1 µM), actives largely listed as cytotoxic; AID 686971; 360,000 compounds, 2% hits; HT-1080 IDH1 knockdown viability, ATP luminescence, 48 h
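CellTiter-Glo luminescence after 48 h compound exposure at 37 degrees C of IDH1-knockdown HT-1080 cells in 5% FBS RPMI. %Activity scaled between DMSO wells and cell-free media wells, with curves fitted and assigned curve classes.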
HT1080-NT tox: kills 2HG-producing HT-1080-NT fibrosarcoma cells; HT-1080-NT fibrosarcoma viability, CellTiter-Glo ATP luminescence, 48 h; Potency, µM (highest dose often 46.1 µM), hits mostly cytotoxic; 360,000 compounds, 1.6% hits;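 note: NT is the 2HG producing partner of a matched IDH1 knockdown line; nearly all actives have a fitted effect of over 55% in size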
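Read-out is CellTiter-Glo luminescence after 10 minutes at room temperature, following 48 hours' compound treatment of HT-1080-NT cells (750 cells/well, RPMI, 5% FBS, 37 degrees C).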
KB-V1 MDR tox: kills drug-selected multidrug resistant KB-V1 cells | KB-V1 MDR cells viability, CellTiter-Glo, 72 h | Potency, µM (titrated, usually from 46.1 µM), hits mostly cytotoxic | 400,000 compounds, 3.4% hits | AID 1347076; note: nearly all actives have a fitted effect of over 60% in size
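Following 72 h at 37 degrees C with compound, KB-V1 cell viability was read by CellTiter-Glo luminescence, medium being phenol-red-free DMEM plus 10% FBS; concentration-response parameters came from normalized, curve-fitted qHTS data.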
IL-1B inflam inh: blocks inflammasome-driven IL-1 beta release | AID 743279 | 360,000 compounds, 4.7% hits | activity change, % at 57.5 µM | THP-1 LPS/ATP IL-1B secretion, AlphaLISA, 16 h; active compounds read low; in the data active = activity change below about -50%; inconclusive = mostly about -30% to -49%
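THP-1 cells pretreated 1 hr with compounds (up to 57.5 uM final), then stimulated with LPS (250 ng/mL final) plus ATP (1.25 mM final); secreted IL-1B measured by AlphaLISA after 16 hr, decreased signal indicating inhibition.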
Each line names hits and unclear results; the compound was inactive in the other large screens. Unless noted, calls come from the whole dose curve; as a rule, active = well fitted curve in the direction sought with a large enough effect; inconclusive = small, poorly fitted or top-dose-only effect, or another doubt; inactive = no such curve, though single readings can be large; an effect the other way counts as inactive or inconclusive.

CC(C)c1nc(SCC(=O)NC2CCCCC2)c2ccccc2n1	none
CCc1c(C(=O)c2ccc(Cl)cc2)oc2c(C)c3oc(=O)cc(C)c3cc12	none
CCCCn1nnnc1C1(C)CCC(=O)N1CCCN1CCOCC1 (configuration not stated)	none
Cc1ccc(S(=O)(=O)N(CC2CO2)c2ccccc2[N+](=O)[O-])cc1 (configuration not stated)	IL-1B inflam inh inconclusive
S=C(NCCc1ccccc1)N1CCN(Cc2ccccc2)CC1	none
COc1ccccc1NC(=O)N1CCCC1C(=O)NCc1ccccc1Cl (configuration not stated)	none
O=C1C=C(OCCF)CC(c2ccc(Br)cc2)O1 (configuration not stated)	none
Cc1ccc(CN2C(=O)C(=O)c3cc(C)ccc32)cc1	KB-3-1 cytotox inconclusive, KB-V1 MDR tox inconclusive
Cc1c(C(=O)NCc2cccc(Cl)c2)sc(=O)n1Cc1ccc(C(=O)N(C)C)cc1	KB-3-1 cytotox inconclusive, KB-V1 MDR tox 21µM
CC1(Oc2cccnc2Cl)CCN(Cc2ccc(OC(F)(F)F)cc2)C1 (configuration not stated)	IL-1B inflam inh -56
O=C(CN(Cc1ccccc1)C(=O)CCl)c1cccc(Br)c1	KB-3-1 cytotox inconclusive, HT1080 IDH1KD tx 16µM, HT1080-NT tox 21µM, IL-1B inflam inh -98
CN(C)c1nc2c(c(=O)[nH]c(=O)n2C)n1Cc1ccccc1Br	KB-3-1 cytotox inconclusive, KB-V1 MDR tox 20.6µM
CCc1ccccc1N(C)C(=O)CCc1nc(-c2ccc(C)cc2)no1	KB-V1 MDR tox 18µM
Oc1cc(NCc2ccc(Cl)cc2)cc2cccnc12	KB-3-1 cytotox 16µM (no result: HT1080 IDH1KD tx, HT1080-NT tox, IL-1B inflam inh)
CC(=O)N1CCc2cc(S(=O)(=O)NCCC(=O)NCCc3ccc(Cl)cc3)ccc21	KB-3-1 cytotox inconclusive
COC(=O)[C@@H]1Cc2c([nH]c3ccccc23)C(C)(C)N1C(=O)CCl	KB-3-1 cytotox inconclusive, HT1080 IDH1KD tx 18µM, HT1080-NT tox inconclusive, KB-V1 MDR tox inconclusive, IL-1B inflam inh -98
COc1ccc(Cc2c(Cl)ncnc2Cl)cc1	IL-1B inflam inh -111.5
COc1ccc(N2CCN(Cc3nc(N)nc(Nc4ccc(C)c(Cl)c4)n3)CC2)cc1	HT1080 IDH1KD tx inconclusive, HT1080-NT tox inconclusive, KB-V1 MDR tox 5.2µM
N=c1ccn(CC(=O)c2ccc(-c3ccccc3)cc2)cc1	KB-3-1 cytotox 5.17µM, HT1080 IDH1KD tx 16.4µM, HT1080-NT tox inconclusive, IL-1B inflam inh -69.2
OC[C@@H]1CN(Cc2ccc(-c3ccccc3)cc2)C[C@H](n2cnc3c(NCc4ccco4)ncnc32)O1	KB-3-1 cytotox inconclusive, HT1080 IDH1KD tx 18µM, HT1080-NT tox 21µM, KB-V1 MDR tox inconclusive
O=C(O)c1cccc(N/N=C/c2sc(N3CCOCC3)nc2-c2ccccc2)c1	none
CN1CCc2c(sc(NC(=O)c3cc(Cl)sc3Cl)c2C(N)=O)C1	HT1080 IDH1KD tx inconclusive, HT1080-NT tox inconclusive, IL-1B inflam inh -91
O=[N+]([O-])c1cccc(-c2nc(-c3cccs3)c(-c3cccs3)[nH]2)c1	HT1080 IDH1KD tx inconclusive
Oc1ccc(Cl)cc1-c1cc(-c2cccc(Br)c2)n[nH]1	KB-3-1 cytotox inconclusive, KB-V1 MDR tox 20.6µM
CCOC(=O)CCc1c(C)n[nH]c1C	none
COc1ccc(/C=C2\SC(N3CCCCC3)=NC2=O)cc1	none
C=C1C2=C(C(=O)N1OC)[C@@H](O)[C@@](C)(O)[C@@H](CCCCC)O2	KB-3-1 cytotox 18µM, HT1080 IDH1KD tx inconclusive, HT1080-NT tox inconclusive, IL-1B inflam inh -83
Cn1cccc1-c1cc(C(=O)N/N=C/c2ccc(Cl)cc2)[nH]n1	HT1080 IDH1KD tx inconclusive, HT1080-NT tox inconclusive, KB-V1 MDR tox inconclusive
CCc1nc(SCC(=O)Nc2nc3c(s2)CCCC3)c2ccccc2n1	KB-3-1 cytotox inconclusive, IL-1B inflam inh -86
